# Rows were chosen to be rich in hits. Some 3.6% of all compounds tested hit in one or more screens of this group.
# Pf apPOL block: Pf-apPOL DNA polymerase inhibition; inhibition, % at 10 µM; actives 0.25% (n = 210,000); AID 1794808; Recombinant Pf-apPOL, molecular beacon fluorescence, 1.5 h
# mHTT-CaM PPI inh: disrupts binding of mutant huntingtin to calmodulin; P42858; AlphaScreen His-mHTT/GST-CaM binding, luminescence; inhibition, % at 15 µM; actives 3.6% (n = 190,000); AID 1671202;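 also: 0% = both proteins with DMSO and 100% = one protein alone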
# * = called active by the depositor; . = not tested or not shown. Rule as the data show it: active = inhibition above about 50%; inactive = the rest.
SMILES,Pf apPOL block,mHTT-CaM PPI inh
O=C(CSc1nnc(-c2ccco2)c(-c2ccco2)n1)c1ccc(Cl)cc1,-5.7,61.0*
CC1=NN(c2ccccc2)C(=O)C1,-2.8,.
CCCS(=O)(=O)N1CCc2ccc(NC(=O)Nc3cccs3)cc2C1,1.3,14.5
CCCC(=O)NC(c1cccs1)c1cc([N+](=O)[O-])c2cccnc2c1O (stereo not given),5.1,100.0*
Cc1cccc(NCN2C(=O)S/C(=C\c3ccc(F)cc3)C2=O)c1,-0.7,55.0*
O=C(c1cccc2[nH]ccc12)N1CCC2(CC1)NC(=O)N(Cc1ccc(Cl)cc1)C2=O,-2.3,29.0
c1ccc2c3c([nH]c2c1)CN(Cc1ccc2c(c1)OCO2)CC3,-2.3,29.2
O=C1Nc2ccccc2C1=Cc1ccc2c(c1)CCO2,-4.9,.
O=C(c1ccccn1)N1CCCC1c1nc(-c2ccc(F)cc2F)no1 (stereo not given),-3.2,-3.0
CCN(CC)c1cc(C)c2cc(NC(=O)/C=C/c3ccc4c(c3)OCO4)ccc2n1,-8.1,20.0
O=C(COc1ccccc1)NCCNc1ccc(Nc2ccccn2)nn1,-10.0,87.1*
Cc1cccc(CNC(=O)c2nn(C)c3c2CN(C(=O)c2ccc(F)cc2)CC3)c1,-4.7,51.3*
CCN(CCC#N)c1ccc(N=Nc2ccc([N+](=O)[O-])cc2)cc1,-0.5,53.0*
COc1ccc(NC(=O)c2cnc(N3CCN(c4ccccc4OC)CC3)nc2N)cc1,-5.8,8.5
Cc1noc(C)c1CCC(=O)N1CCC(Nc2ncnc3c2CCC3)C1 (stereo not given),-0.5,-7.2
CCOc1ccccc1C(=O)N1CCC(COc2ccccc2C(=O)N2CCCC2)CC1,-1.0,-2.2
CCOc1ccccc1NC(=O)Cc1c(C)nn(C2CCS(=O)(=O)C2)c1C (stereo not given),-9.7,-14.3
COc1cc(O)c2c(c1)oc(=O)c1c3cc(O)c(O)cc3oc21,51.3*,.
COc1ccc2cc(C(=O)N3CCc4c(c(C(=O)NCc5ccccc5)nn4C)C3)[nH]c2c1,-2.3,36.7
CCCCOc1ccc(C(=O)NC2(c3nc(-c4cccnc4)no3)CCCCC2)cc1,5.5,0.2
Cc1ccc(CN2CCc3c(cc(C(=O)NCc4ccco4)n3C)C2)cc1,0.6,62.3*
CC(C(=O)O)N1C(=O)C(=Cc2ccc(O)cc2)SC1=S (stereo not given),2.3,15.5
O=C(NCc1cc(F)cc(F)c1)C1CCN(c2cncnc2N2CCCCC2)CC1,6.2,7.3
Oc1c(C=NCc2ccc(Cl)cc2Cl)[nH]c2ccc(Br)c(Cl)c12,0.5,58.0*
CCc1ccc2c(c1)C1(NN=C(c3ccccc3O)S1)C(=O)N2 (stereo not given),-2.1,100.0*
SMILES,Pf apPOL block,mHTT-CaM PPI inh
Cc1cccc(CNC(=O)c2cc(NC(=O)C(C)C)cc3nc(C)ccc23)c1,-1.4,20.6
COc1cccc(C=C2Oc3c(ccc4c3CN(Cc3ccco3)CO4)C2=O)c1,-31.6,20.3
Cc1cc(C)cc(NC(=O)N2CCC3(CC2)Nc2cc(F)ccc2-n2cccc23)c1,2.5,70.6*
COC(=O)C=C(c1ccccc1)n1cnc2ccccc21,-5.5,.
CCCCC(=O)NC(c1ccccc1OC)c1cc(Cl)c2cccnc2c1O (stereo not given),-10.7,7.0
O=c1ccc(-c2ccco2)nn1CCNS(=O)(=O)c1cccnc1,4.7,-15.9
COc1ccc(-c2cc3ccc(OC(=O)C(C)C)cc3oc2=O)c(OC)c1,-0.9,78.4*
Nc1cc(C2CCN(C(=O)c3ccc(Br)cc3)CC2)no1,-2.3,0.7
COc1ccc(-c2csc(Nc3ccc(C)cn3)n2)cc1,-1.0,9.6
CCOc1ncccc1C(=O)Nc1cccc(-c2ccc3nnc(C)n3n2)c1,-4.1,-5.6
CCC(CC)NC(=O)c1ccc2[nH]c3c(c2c1)CN(C(C)=O)CC3,1.2,-2.3
CN(C)c1ccc(N=C2C=CC(=O)C=C2)cc1,.,95.5*
Cc1cccc(OCC(=O)Nc2ccc(Nc3ccccc3)cc2)c1,1.1,73.5*
O=C1c2ccccc2C(=O)c2c1cc(S(=O)(=O)O)c(O)c2O,.,52.0*
CCCOc1ccc(C(=O)Nc2ccccc2[N+](=O)[O-])cc1,-9.3,29.1
COc1ccc(CNC(=O)c2cc3c(n2C)CCN(Cc2ccc(F)cc2)C3)cc1,-3.3,30.6
COc1ccc(OC)c(CN2CCc3nc(N4CCCC4)ncc3C2)c1,6.7,0.1
O=C(NC(c1ccc(Cl)cc1)c1ccc2cccnc2c1O)c1ccccc1 (stereo not given),-1.5,100.0*
COc1ccccc1NS(=O)(=O)c1cc(C(=O)Nc2ccccc2)ccc1C,5.7,14.5
O=[N+]([O-])c1ccc(NC2CC(O)C(CO)O2)cc1 (stereo not given),.,-6.5
CCC(CC)C1C(C#N)=C(N)OC2=C1C(=O)CCC2 (stereo not given),-0.2,-0.4
N#Cc1c(-n2cccc2C#N)sc2c1CCCC2,-1.9,-30.8
O=C(C1CCC1)N1CCc2sc(S(=O)(=O)NCc3cccc(Cl)c3)cc2C1,2.0,4.0
CC1=NN(c2cc(C)nc(-c3ccccc3O)n2)C(=O)C1,-12.3,56.2*
COC(=O)c1ccc(C(=O)NC2CCCCC2N2C(=O)CSC2=O)cc1 (stereo not given),0.0,-10.5
SMILES,Pf apPOL block,mHTT-CaM PPI inh
Cc1ccc2[nH]cc(CCN3CC(C(=O)Nc4ccc(F)c(Cl)c4)CC3=O)c2c1 (stereo not given),0.9,54.5*
Cc1[nH]nc2c1C(c1ccco1)CC(c1ccco1)=C2 (stereo not given),.,64.5*
Cc1cc(N2C(=O)c3ccc(C(=O)O)cc3C2=O)no1,-0.6,-4.0
O=C1/C(=C/c2cccs2)CC/C1=C\c1cccs1,-4.0,23.0
Cc1ccc(NCC(O)Cn2c(C)c(C)c3ccccc32)c(C)c1 (stereo not given),-7.6,82.0*
Cc1c(C)n2c(SCC(=O)Nc3ccc(OC(F)(F)F)cc3)nnc2[nH]c1=O,-8.0,-5.4
Cc1ccc(C(=O)NCc2ccccc2C)c(C2CCN(C(=O)C3CC3)CC2)n1,-1.8,6.8
O=C(O)Cn1nc(C(F)(F)F)c(Cl)c1C1CC1,.,-5.2
COc1ccc(NC(=O)c2csc(-c3ccc(C)n3C)n2)cc1,-2.7,62.4*
COc1cc(/C=C2\SC(=Nc3ccccc3)NC2=O)cc(I)c1O,3.3,68.0*
Cc1c(C)c2cc3c(-c4ccccc4)coc3cc2oc1=O,60.0*,-7.0
Cc1ccc(CN2CCC(OCc3nc(-c4cnccn4)no3)CC2)o1,-2.9,-3.6
O=C(NCCN1CCCCC1)C1CCc2sc(C(=O)N3CCCC3)cc2C1 (stereo not given),-9.1,3.7
CCOc1ccc(CN2C(=O)c3ccccc3C2C(=O)NC2CCCC2)cc1OC (stereo not given),-14.9,-3.0
COc1ccc(-c2nccn3cc(C(=O)NC(C)C)nc23)cc1,4.2,6.0
